ChEMBL document CHEMBL3988442, “University of Dundee, Small-Polar-MMV Screening Library” (2021)
Hit rate of the full screen: of about 48,000 compounds, about 13,000 (27%) showed an effect of 50% or more. The list shows a part of the results.

tested on: Wolbachia pipientis; test: Anti-Wolbachia Cell-Based Screen; assay type: functional; design: scale not given: in the data most compounds retested in dose-response had high values; details: 5 µM

SMILES | Percent Effect
N#Cc1ccc(CNC(=O)NC2CCCN(c3ncccn3)C2)cc1 (configuration not stated) | 10.08%
CCc1nnc(C(C)N2CCC(NC(=O)C3CCCCC3)CC2)o1 (configuration not stated) | 111.1%
O=C1CN(C(=O)c2cc(Cl)ccc2F)c2ccncc2N1 | -25.93%
O=C(c1ncc(F)cc1F)N1CCC(c2ncc[nH]2)CC1 | 114.8%
CCn1nc(C)c(CNCCn2cc(C)cn2)c1C | -3.614%
COCC1CN(C(=O)c2cccc(C)n2)Cc2ncnn2C1 (configuration not stated) | -6.948%
CCOC(=O)c1c(NC(=O)C2CCN(C(C)=O)CC2)sc(C)c1CC | 114.1%
COc1ccncc1NCc1cscn1 | 0.2861%
CC(C)C(=O)NCC(=O)N(C)C1CCCN(C2Cc3ccccc3C2)C1 (configuration not stated) | -0.79%
Nc1c(N2CCOCC2)ncnc1N1CCOCC1 | 121.8%
O=C(NC1(C(=O)NC2CCCC2)CCCC1)c1ccc2[nH]ncc2c1 | 2.222%
N#Cc1ccc(Cl)cc1NCC1CC1 | 111.8%
N#Cc1ccc(N2CCCC3(CCC(=O)N3CC3CC3)CC2)nc1.O=C(O)C(F)(F)F (configuration not stated) | 105.4%
COc1ccccc1C(=O)NS(=O)(=O)c1cccc(C#N)c1 | 106.4%
COc1ccc(S(=O)(=O)Nc2cnc(N(C)C)nc2)cc1 | 87.85%
O=C(O)C(F)(F)F.O=C1NC2(CCN(C(=O)N3CCOCC3)CC2)CC1c1cccnc1 (configuration not stated) | 179.1%
Cc1nc(NCCN2CCCC2=O)cc(C2CN(C(C)C)CCO2)n1 (configuration not stated) | 108.1%
Cn1ccnc1CCNS(=O)(=O)c1cccnc1 | 3.045%
COc1c(C2CCCN2Cc2nccn2C)c(C)nn1C (configuration not stated) | 8.453%
O=C(Cc1ccc2c(c1)CCC2)N1CCCC(n2cccn2)C1 (configuration not stated) | -2.086%
O=C(Cn1cc(-c2ccccc2)cn1)NC(C1CC1)C1CC1 | 101.4%
Cc1ncc2c(n1)CCCC2NC(=O)c1ccncc1 (configuration not stated) | 4.921%
Cl.c1cc(CNCc2ccc(Cn3cncn3)cc2)c2c(c1)OCCO2 | 98.52%

SMILES | Percent Effect
Cc1noc(C)c1C(=O)N1Cc2ncn(C)c2C(COCC(C)C)C1.O=C(O)C(F)(F)F (configuration not stated) | 115.1%
Cc1[nH]nc(CCC(=O)N2CCc3c(nc[nH]c3=O)C2)c1C | 104.7%
O=C(c1cnc(NCc2sccc2Br)c(Cl)c1)N1CCCCC1 | -7.953%
Cc1c(F)cccc1S(=O)(=O)NCC(C)(C)CC(C)O (configuration not stated) | -11.41%
c1cncc(-c2noc(CCNc3ncnc4c3CCNCC4)n2)c1 | -0.2436%
Cc1cccc(CN2CCCC2(C(N)=O)c2cnccn2)n1 (configuration not stated) | 94%
Cc1nnc(CN(Cc2ccccc2Br)C2CC2)o1 | -0.8138%
O=C(c1[nH]nc(C2CC2)c1Cl)N1CCN(C2CC2)CC1 | -10.68%
O=C(c1ccc(Cl)s1)N1CCC2(COc3ncccc3S(=O)(=O)N2)C1 (configuration not stated) | 106.8%
COC[C@@]12CCO[C@@H]1CCN(C(=O)C1CC(F)(F)C1)C2 | -30.77%
CCc1nc(CC)n(CC(=O)N(C)CC(F)(F)F)n1 | 0.1098%
CN1C(=O)CC(c2cnn(C)c2)C12CCN(C(=O)c1ccc[nH]1)CC2 (configuration not stated) | -12.5%
O=C(COc1ccccc1N1CCCC1)N1CCN[C@H]2CS(=O)(=O)C[C@H]21 | -3.795%
O=C(CCNC(=O)c1ccc(Cl)cc1)NCc1nc(C2CC2)no1 | -6.02%
Cn1cc(C2CCCN2c2ncnc3[nH]ccc23)cn1 (configuration not stated) | -13.62%
Cc1ccc(NC2CCN(C(=O)COc3cccc(F)c3)CC2)nn1 | 99.48%
O=C1NC2(CCN(CCc3ccccc3)CC2)CC1c1ccccc1 (configuration not stated) | -3.919%
Cc1nc(CNC(=O)NC2CCN(c3ncccc3Cl)C2)oc1C (configuration not stated) | -13.94%
CCS(=O)(=O)CC(=O)Nc1ccc2oc(C3CC3)nc2c1 | -4.895%
Cc1nnc(N2CCCC2)c(C(N)=O)c1C | -23.35%
COCCN(C)C[C@@H]1CN(c2nc(C)cc(C)n2)C[C@@H]1CO | 106.7%
Cc1nc(C(=O)N2CCN(C(=O)N(C)C)[C@@H]3CS(=O)(=O)C[C@@H]32)cs1 | -0.3934%
CCn1ncc2c1CCCC2NCc1ccc(OC)c(C)c1 (configuration not stated) | -3.93%

SMILES | Percent Effect
Cc1nn(C)c(C)c1S(=O)(=O)N(CC(N)=O)CC(C)C | 0.7063%
CC(=O)N1CCN(Cc2ccc(Cl)c(F)c2)CC(O)C1 (configuration not stated) | 3.004%
CC(=O)c1ccc(OCC(=O)NC(C)CCc2ccco2)cc1 (configuration not stated) | -8.021%
CN(C)C(C(=O)N1CCN(S(N)(=O)=O)CC1)c1ccccc1F (configuration not stated) | -29.81%
NC(=O)C1CCN(Cn2nc(-c3ccc(F)cc3)oc2=O)C1 (configuration not stated) | 1.615%
CCn1cc(NC(=O)NC2CCCc3c2cnn3CCO)cn1 (configuration not stated) | 0.905%
Cn1cccc1C(=O)N[C@@H]1CN(S(C)(=O)=O)[C@@H]2COC[C@@H]21 | -0.3534%
CS(=O)(=O)NC1CCN(Cc2ccc(OCc3ccccn3)cc2)CC1 | -10.21%
CN1CC[C@]2(CN(CC3CCOCC3)C[C@H]2c2ccccc2)C1=O.O=C(O)C(F)(F)F | 123.3%
CN(C)S(=O)(=O)c1ccc(OCCNCCn2cccn2)cc1 | 11.92%
O=C(c1ccc[nH]1)N1CC2(CCN(c3nccs3)C2)C1 | -14.28%
CC(Cn1ccnc1)NS(=O)(=O)c1ccc(F)c(Cl)c1 (configuration not stated) | -9.501%
Cn1cccc1C(=O)N1CCCC2(CCCN2Cc2cccnc2)C1 (configuration not stated) | 0.2442%
O=C(Nc1ccc2c(c1)OCO2)N1CCCC1c1ccco1 (configuration not stated) | -0.7591%
Cc1ccsc1CN1CCC2(CC1)CC(OCc1cccnc1)CO2.O=C(O)C(F)(F)F.O=C(O)C(F)(F)F (configuration not stated) | 12.52%
Cc1ccc(Cl)cc1N1CCC(CNC(=O)CCn2ccnn2)C1 (configuration not stated) | 3.758%
CN(c1cccnn1)C1CCN(C(=O)c2ccc3c(c2)COC3)CC1 | -3.847%
COc1ccc2c(c1)nc1n2[C@@H](CNC(=O)c2cccnc2)COC1 | -6.986%
CNC(=O)COc1cccc(CNCc2c(C)noc2C)c1 | -88.14%
CC(C)(C)N1CCN(C(=O)c2cccnc2-n2cncn2)CC1 | -9.982%
NC(=O)[C@@H]1Cc2ccccc2CN1S(=O)(=O)N1CCCCCC1 | 103%
